# Measured values reported in PubChem BioAssay (NCATS).
# Where “and” joins values, the source holds several entries; their conditions need not be identical. Equal values may be shown once. Inconclusive results are not listed. Values without a mark were called inactive. Calls of active or inactive are those of the source. Calls follow the shape of the dose curve; as a rule, active = well fitted curve in the direction sought with a large enough effect; inconclusive = small, poorly fitted or top-dose-only effect, or another doubt; inactive = no such curve, though single readings can be large; an effect the other way counts as inactive or inconclusive.
# Assay: qHTS for Inhibitors of Ubiquitin-specific Protease USP2a Using CHOP2 as the Reporter: K633 Counterscreen (AID 652168); also: % of control where 0% means no effect
# Conditions: No-enzyme DiUb K48 IQF substrate fluorescence interference, kinetic; series mostly up to 57.5 µM; activity change, negative = inhibition: at the top concentration
# How it was run: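 Cell-free interference counterscreen without USP2a: compounds pinned into enzyme-free buffer (20 mM Tris pH 8, 2 mM beta-mercaptoethanol, 0.05% Chaps), then DiUb K48-4IQF substrate added (100 nM stock); fluorescence read kinetically, Ex 525/Em 598.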
SMILES,"activity change, negative = inhibition",outcome
O=C(Nc1ccc([S+](=O)([O-])Nc2nccs2)cc1)c1ccccn1,-5.82%,–
Cc1ccc(-c2csc(NC(=O)c3ccccc3NS(=O)(=O)c3ccc(C)cc3)n2)cc1,-12.2%,–
O=C(Nc1nc(-c2ccccc2)cs1)c1ccccc1S(=O)(=O)Nc1nccs1,-23.4%,–
O=C(Cc1nc2ccc(Cl)cc2[nH]1)Nc1ccc(S(=O)(=O)Nc2nccs2)cc1,-21.6%,–
O=C(Cc1ccccc1)Nc1ccc(S(=O)(=O)Nc2nccs2)cc1,4.15%,–
CCNC(=O)C1CCC(C(=O)Nc2ccc([S+](=O)([O-])Nc3nccs3)cc2)CC1 (configuration not stated),2.1%,–
Cc1cccc(NC(=O)c2cc(-c3ccc(C)c(C)c3)nc3ccccc23)c1,-22.5%,–
Cc1ccc(-c2cc(C(=O)Nc3ccc(-c4nn[nH]n4)cc3)c3ccccc3n2)cc1C,25%,–
Cc1ccc(S(=O)(=O)NCC(=O)Nc2nc(-c3ccccc3)cs2)cc1,4.08%,–
O=C(O)c1cccc(S(=O)(=O)Nc2nccs2)c1,-2.85%,–
CCCC1CCC(C(=O)Nc2ccc(S(=O)(=O)Nc3nccs3)cc2)CC1 (configuration not stated),-16%,–
Cc1ccc(S(=O)(=O)NCCC(=O)Nc2nc(-c3ccccc3)cs2)cc1,-14.4%,–
COc1ccc(-c2csc(NC(=O)c3ccccc3NS(=O)(=O)c3ccc(C)cc3)n2)cc1,-8.18%,–
CC(=O)Nc1ccc(S(=O)(=O)Nc2nccs2)cc1,–,inactive
CCCCCN1CCC(C(=O)Nc2ccc([S+](=O)([O-])Nc3nccs3)cc2)CC1,-1.85%,–
CC1CC1C(=O)Nc1ccc([S+](=O)([O-])Nc2nccs2)cc1 (configuration not stated),-20%,–
Cc1ccc(S(=O)(=O)Nc2cc(C)ccc2C(=O)Nc2nc(-c3ccccc3)cs2)cc1,-13%,–
CCCCCC1CCC(C(=O)Nc2ccc(S(=O)(=O)Nc3nccs3)cc2)CC1 (configuration not stated),–,inactive
Cc1ccc(S(=O)(=O)Nc2cc(F)ccc2C(=O)Nc2nc(-c3ccccc3)cs2)cc1,-5.17%,–
O=C(Nc1ccc([S+](=O)([O-])Nc2nccs2)cc1)C1CCNCC1,-4.89%,–
O=c1[nH]c(CN2CCOCC2)nc2sc3c(c12)CCCC3,1.52%,–
Cc1ccc(S(=O)(=O)Nc2cnccc2C(=O)Nc2nc(-c3ccc(-c4ccccc4)cc3)cs2)cc1,-16.8%,–
O=S(=O)(Nc1nc(CN2CCOCC2)nc2sc3c(c12)CCC3)c1ccc2c(c1)OCCO2,-2.39%,–

# Assay: qHTS for Inhibitors of Ubiquitin-specific Protease USP2a Using CHOP2 as the Reporter: Cytotox Assay (AID 652170); also: nearly all actives have a fitted effect of over 70% in size; also: potency is read from the fitted curve at half-maximal effect;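 as to activity change, negative = cytotoxicity: plate controls were DMSO-treated cells for no effect and wells without cells for full effect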
# Conditions: HCT116 viability, CellTiter-Glo luminescence, 72 h; series mostly up to 46.1 µM; activity change, negative = cytotoxicity: at the top concentration
# How it was run: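 HCT116 human colon cancer cells, 600 per well in DMEM with 10% FBS, exposed to compounds for 72 hr at 37 deg C. ATP measured by CellTiter-Glo luminescence, normalized to DMSO cells and no-cell background.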
SMILES,"activity change, negative = cytotoxicity",Potency
Cc1ccc(-c2cc(C(=O)NCC[S+](=O)([O-])O)c3ccccc3n2)cc1C,-7.03%,–
O=C(Nc1ccc(S(=O)(=O)Nc2nccs2)cc1)c1ccnc(-c2ccccc2)c1,8.1%,–
O=C(Nc1ccc([S+](=O)([O-])Nc2nccs2)cc1)c1ncn[nH]1,-18%,–
O=C1CC(c2ccccc2)Cc2[nH]c(=O)c(-c3nc(-c4ccc(F)cc4)cs3)cc21 (configuration not stated),–,4.18 µM (active)
Cc1ccc(S(=O)(=O)Nc2ccccc2C(=O)Nc2nc(-c3ccccc3)c(Br)s2)cc1,–,5.9 µM (active)
O=C(Nc1nc(-c2ccccc2)cs1)c1cccc(NS(=O)(=O)c2nccs2)c1,3.4%,–
COc1cc(NS(=O)(=O)c2ccc(C)cc2)c(C(=O)Nc2nc(-c3ccccc3)cs2)cc1OC,1.75%,–
O=c1[nH]c(CCl)nc2sc3c(c12)CCC3,–,14.8 µM (active)
CC(C)(C)OC(=O)N1CCC(C(=O)Nc2ccc([S+](=O)([O-])Nc3nccs3)cc2)CC1,17.2%,–
CCCCC(=O)N1CCC(C(=O)Nc2ccc([S+](=O)([O-])Nc3nccs3)cc2)CC1,15.9%,–
CCOC(=O)C1CCC(C(=O)Nc2ccc([S+](=O)([O-])Nc3nccs3)cc2)CC1 (configuration not stated),2.41%,–
Cc1cccc2c(C(=O)O)cc(Cl)nc12,30.1%,–
Cc1ccc(-c2cc(C(=O)Nc3ccccc3)c3ccccc3n2)cc1C,-10.5%,–
CCCCc1ccc(C(=O)Nc2ccc(S(=O)(=O)Nc3nccs3)cc2)cc1,-5.69%,–
Cc1ccc(S(=O)(=O)Nc2ccccc2C(=O)Nc2nc(-c3ccccc3)cs2)cc1,–,14.8 µM (active) and 11.8 µM (active)
N#Cc1cccc(S(=O)(=O)Nc2cnccc2C(=O)Nc2nc(-c3ccccc3)cs2)c1,9.46%,–
O=C(Nc1ccc([S+](=O)([O-])Nc2nccs2)cc1)c1ccccn1,-7.26%,–
Cc1ccc(-c2csc(NC(=O)c3ccccc3NS(=O)(=O)c3ccc(C)cc3)n2)cc1,–,16.6 µM (active)
O=C(Nc1nc(-c2ccccc2)cs1)c1ccccc1S(=O)(=O)Nc1nccs1,-17.1%,–
O=C(Cc1nc2ccc(Cl)cc2[nH]1)Nc1ccc(S(=O)(=O)Nc2nccs2)cc1,2.72%,–

SMILES,"activity change, negative = cytotoxicity",Potency
O=C(Cc1ccccc1)Nc1ccc(S(=O)(=O)Nc2nccs2)cc1,2.48%,–
CCNC(=O)C1CCC(C(=O)Nc2ccc([S+](=O)([O-])Nc3nccs3)cc2)CC1 (configuration not stated),-2.91%,–
Cc1cccc(NC(=O)c2cc(-c3ccc(C)c(C)c3)nc3ccccc23)c1,-6.65%,–
Cc1ccc(-c2cc(C(=O)Nc3ccc(-c4nn[nH]n4)cc3)c3ccccc3n2)cc1C,23.3%,–
Cc1ccc(S(=O)(=O)NCC(=O)Nc2nc(-c3ccccc3)cs2)cc1,-0.551%,–
O=C(O)c1cccc(S(=O)(=O)Nc2nccs2)c1,-13.1%,–
CCCC1CCC(C(=O)Nc2ccc(S(=O)(=O)Nc3nccs3)cc2)CC1 (configuration not stated),4.63%,–
Cc1ccc(S(=O)(=O)NCCC(=O)Nc2nc(-c3ccccc3)cs2)cc1,-18.8%,–
COc1ccc(-c2csc(NC(=O)c3ccccc3NS(=O)(=O)c3ccc(C)cc3)n2)cc1,–,18.7 µM (active)
CC(=O)Nc1ccc(S(=O)(=O)Nc2nccs2)cc1,–,inactive
CCCCCN1CCC(C(=O)Nc2ccc([S+](=O)([O-])Nc3nccs3)cc2)CC1,6.2%,–
CC1CC1C(=O)Nc1ccc([S+](=O)([O-])Nc2nccs2)cc1 (configuration not stated),-3.34%,–
Cc1ccc(S(=O)(=O)Nc2cc(C)ccc2C(=O)Nc2nc(-c3ccccc3)cs2)cc1,–,14.8 µM (active)
CCCCCC1CCC(C(=O)Nc2ccc(S(=O)(=O)Nc3nccs3)cc2)CC1 (configuration not stated),–,inactive
Cc1ccc(S(=O)(=O)Nc2cc(F)ccc2C(=O)Nc2nc(-c3ccccc3)cs2)cc1,–,3.32 µM (active)
O=C(Nc1ccc([S+](=O)([O-])Nc2nccs2)cc1)C1CCNCC1,10.5%,–
O=c1[nH]c(CN2CCOCC2)nc2sc3c(c12)CCCC3,14.9%,–
Cc1ccc(S(=O)(=O)Nc2cnccc2C(=O)Nc2nc(-c3ccc(-c4ccccc4)cc3)cs2)cc1,–,20.9 µM (active)
O=S(=O)(Nc1nc(CN2CCOCC2)nc2sc3c(c12)CCC3)c1ccc2c(c1)OCCO2,17%,–
